The panel holds about 79,000 compounds, 15% with a hit somewhere; the sample as a whole holds those more often. Active and inactive are the calls of the source. No stated cut-off is given here; in the data, active means growth inhibition above about 70%; inactive means the rest.
Tests used:
[1] = NCI Yeast Anticancer Drug Screen. Data for the rad52 strain (AID 147);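 further: 0% = growth of vehicle-treated control cultures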; settings: S. cerevisiae rad52 mutant growth inhibition, hits give high values
Method in brief: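 Measured: yeast growth inhibition. System: strain with a defined DNA damage repair alteration. Reference: vehicle-treated control cultures.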

[2] = NCI Yeast Anticancer Drug Screen. Data for the mgt1 strain (AID 153); settings: S. cerevisiae mgt1 mutant growth inhibition, hits give high values
Method in brief: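 After exposure of the mgt1 yeast mutant to compound, growth was measured and reported as inhibition compared with vehicle controls.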

[3] = NCI Yeast Anticancer Drug Screen. Data for the rad50 strain (AID 155);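 further: 0% = growth of vehicle-only cultures of the same strain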; settings: S. cerevisiae rad50 strain growth inhibition, hits give high values
Method in brief: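 Vehicle-treated cultures provide the reference for the growth inhibition reported for compound-exposed, repair-deficient yeast.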

[4] = NCI Yeast Anticancer Drug Screen. Data for the mec2-1 strain (AID 157); settings: S. cerevisiae mec2-1 strain, hits give high values
Method in brief: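 Test agents were screened against the mec2-1 yeast strain, with defined DNA repair or cell cycle alteration. Growth was scored as inhibition against vehicle-only controls.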

[5] = NCI Yeast Anticancer Drug Screen. Data for the rad14 strain (AID 159);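 further: 0% = growth of vehicle-treated control cultures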; settings: S. cerevisiae rad14 strain growth inhibition, hits give high values
Method in brief: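 Inhibition of growth is reported for a repair-deficient yeast mutant following compound treatment, calculated relative to cultures that received vehicle.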

[6] = NCI Yeast Anticancer Drug Screen. Data for the sgs1 mgt1 strain (AID 161);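 further: 0% = growth of cultures given vehicle only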; settings: S. cerevisiae sgs1 mgt1 strain, hits give high values
Method in brief: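 Read-out: growth inhibition vs vehicle controls. Cells: mutant yeast strain deficient in DNA damage repair.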

[7] = NCI Yeast Anticancer Drug Screen. Data for the CLN2oe strain (AID 163);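 further: 0% = growth of vehicle-only control cultures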; settings: S. cerevisiae CLN2oe strain, hits give high values
Method in brief: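 Here, growth inhibition in a cell-cycle-altered yeast strain after compound exposure was quantified against vehicle control growth.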

[8] = NCI Yeast Anticancer Drug Screen. Data for the cln2 rad14 strain (AID 165);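 further: 0% = growth equal to vehicle treated cultures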; settings: S. cerevisiae cln2 rad14 strain, hits give high values
Method in brief: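 Growth of compound-exposed yeast (cln2 rad14 genotype) measured and expressed as inhibition relative to vehicle.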

[9] = NCI Yeast Anticancer Drug Screen. Data for the bub3 strain (AID 167); settings: S. cerevisiae bub3 mutant strain, hits give high values
Method in brief: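 Mutant yeast screening strain plus compound; vehicle-treated cultures serve as the 0% inhibition reference.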

[10] = NCI Yeast Anticancer Drug Screen. Data for the wt2 strain (AID 169); settings: S. cerevisiae wt2 strain growth inhibition, hits give high values
Method in brief: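 Genetically defined yeast strains from a DNA-repair/cell-cycle panel were used. Compound-exposed yeast growth was measured, and the inhibition was calculated relative to vehicle treatment.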

[11] = NCI Yeast Anticancer Drug Screen. Data for the mlh1 strain (AID 171);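 further: 0% = growth of vehicle-treated control cultures of the same strain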; settings: S. cerevisiae mlh1 strain growth inhibition, hits give high values
Method in brief: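 Here the genetically defined yeast mutant is grown with each compound, and the extent to which its growth falls below that of vehicle-exposed cells is reported.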

[12] = NCI Yeast Anticancer Drug Screen. Data for the sgs1 strain (AID 173);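 further: 0% = growth of vehicle-only control cultures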; settings: S. cerevisiae sgs1 mutant, hits give high values
Method in brief: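 Relative growth inhibition, referenced to vehicle, was determined in a yeast strain with a defined alteration affecting DNA damage repair or cell cycle control after compound exposure.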

[13] = NCI Yeast Anticancer Drug Screen. Data for the mlh1 rad18 strain (AID 175); settings: S. cerevisiae mlh1 rad18 strain growth inhibition, hits give high values
Method in brief: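 In this whole-cell yeast screen, a strain with altered DNA damage repair is challenged with compound, and its growth is measured against matched vehicle-treated controls.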

[14] = NCI Yeast Anticancer Drug Screen. Data for the rad18 strain (AID 177); settings: S. cerevisiae rad18 mutant growth inhibition, hits give high values
Method in brief: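 Screen uses a yeast strain with a defined lesion in DNA damage repair; compound effect is read as loss of growth compared to untreated vehicle cultures.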

[15] = NCI Yeast Anticancer Drug Screen. Data for the wt1 strain (AID 149);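 further: 0% = growth of vehicle-treated wt1 cultures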; settings: S. cerevisiae wt1 strain (SPY 50644) growth inhibition, hits give high values
Method in brief: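 Each compound is tested on wt1 yeast and the loss of growth versus vehicle gives the inhibition value.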

[16] = at 5.0 µM (retest, dose inferred, filed as 0.5)
[17] = at 50.0 µM (retest, dose inferred, filed as 5.0)

Measured: growth inhibition

S=c1[nH]nc(-c2ccc(Cl)cc2)s1
active: [1]; at 33.0 µM 93% | [1]; at 100.0 µM 97% | [2]; at 33.0 µM 83% | [2]; at 100.0 µM 97% | [3]; [16] 73% | [3]; at 33.0 µM 90% | [3]; [17] 99% | [3]; at 50.0 µM 87.2% | [3]; at 100.0 µM 95% | [4]; [16] 72% | [4]; at 33.0 µM 71% | [4]; [17] 99% | [4]; at 50.0 µM 87.8% | [4]; at 100.0 µM 96% | [5]; at 33.0 µM 92% | [5]; at 100.0 µM 97% | [6]; [17] 97% | [7]; at 100.0 µM 95% | [8]; [17] 97% | [9]; at 33.0 µM 81% | [9]; [17] 96% | [9]; at 100.0 µM 96% | [10]; at 100.0 µM 96% | [11]; at 100.0 µM 96% | [12]; at 100.0 µM 94% | [13]; [16] 80% | [13]; [17] 99% | [13]; at 50.0 µM 86% | [14]; at 33.0 µM 92% | [14]; at 100.0 µM 96%
inactive: [1]; at 1.2 µM 16% | [1]; at 3.7 µM 7% | [1]; at 11.0 µM 23% | [2]; at 1.2 µM 8% | [2]; at 3.7 µM 11% | [2]; at 11.0 µM 12% | [3]; at 1.2 µM -6% | [3]; at 3.7 µM -7% | [3]; at 11.0 µM 21% | [4]; at 1.2 µM 1% | [4]; at 3.7 µM 12% | [4]; at 11.0 µM -15% | [5]; at 1.2 µM -24% | [5]; at 3.7 µM -18% | [5]; at 11.0 µM -16% | [6]; [16] -8% | [7]; at 1.2 µM 6% | [7]; at 3.7 µM 12% | [7]; at 11.0 µM -10% | [7]; at 33.0 µM 55% | [8]; [16] 52% | [9]; at 1.2 µM 23% | [9]; at 3.7 µM 24% | [9]; [16] 27% | [9]; at 11.0 µM 16% | [10]; at 1.2 µM -28% | [10]; at 3.7 µM -21% | [10]; at 11.0 µM -28% | [10]; at 33.0 µM 69% | [11]; at 1.2 µM -16% | [11]; at 3.7 µM -17% | [11]; at 11.0 µM -8% | [11]; at 33.0 µM 67% | [12]; at 1.2 µM -13% | [12]; at 3.7 µM -13% | [12]; at 11.0 µM -16% | [12]; at 33.0 µM 64% | [14]; at 1.2 µM -15% | [14]; at 3.7 µM -6% | [14]; at 11.0 µM 21%

CCN(CC)CC(O)c1cc(-c2ccc(Cl)cc2)nc2c(-c3ccccc3)cccc12 (stereo not drawn)
active: [15]; at 11.0 µM 98% | [15]; at 33.0 µM 98% | [15]; at 100.0 µM 95% | [3]; at 11.0 µM 98% | [3]; at 33.0 µM 98% | [3]; [17] 94% | [3]; at 50.0 µM 94.7% | [3]; at 100.0 µM 93% | [4]; at 11.0 µM 98% | [4]; at 33.0 µM 98% | [4]; [17] 98% | [4]; at 50.0 µM 87.9% | [4]; at 100.0 µM 96% | [5]; at 11.0 µM 99% | [5]; at 33.0 µM 98% | [5]; at 100.0 µM 95% | [6]; [17] 97% | [6]; at 50.0 µM 97.7% | [7]; at 11.0 µM 98% | [7]; at 33.0 µM 97% | [7]; at 100.0 µM 94% | [8]; [17] 91% | [9]; at 11.0 µM 98% | [9]; at 33.0 µM 97% | [9]; [17] 95% | [9]; at 100.0 µM 92% | [10]; at 11.0 µM 99% | [10]; at 33.0 µM 98% | [10]; at 100.0 µM 94% | [11]; at 11.0 µM 99% | [11]; at 33.0 µM 98% | [11]; at 100.0 µM 95% | [12]; at 11.0 µM 98% | [12]; at 33.0 µM 98% | [12]; at 100.0 µM 96% | [13]; [17] 96% | [13]; at 50.0 µM 99.2% | [14]; at 11.0 µM 98% | [14]; at 33.0 µM 98% | [14]; at 100.0 µM 95%
inactive: [15]; at 1.2 µM 0% | [15]; at 3.7 µM -2% | [3]; at 1.2 µM 1% | [3]; at 3.7 µM 6% | [3]; [16] 48% | [4]; at 1.2 µM -8% | [4]; at 3.7 µM -3% | [4]; [16] 32% | [5]; at 1.2 µM -2% | [5]; at 3.7 µM 4% | [6]; [16] 41% | [7]; at 1.2 µM 0% | [7]; at 3.7 µM 2% | [8]; [16] 6% | [8]; at 50.0 µM 8.2% | [9]; at 1.2 µM 1% | [9]; at 3.7 µM -5% | [9]; [16] 22% | [9]; at 50.0 µM 46.3% | [10]; at 1.2 µM -2% | [10]; at 3.7 µM -4% | [11]; at 1.2 µM -2% | [11]; at 3.7 µM 2% | [12]; at 1.2 µM -1% | [12]; at 3.7 µM 3% | [13]; [16] 59% | [14]; at 1.2 µM -2% | [14]; at 3.7 µM -1%

— PubChem BioAssay (NCI)
